Source: the supplement of paper PMC10849652
Targets with a hit are over-represented here; the source holds about 8,800 in all. About 0.5% of all pairs of compound and target were hits. Values without a mark were called inactive.

Assays:
Assay in all cases: log2 fold change, soluble protein after heating vs DMSO (PISA); higher = thermal stabilisation; K562 lysate, 10 uM; active = over 0.2 and 3.5 SD of the protein, either way, in both replicates (recomputed)
ibrutinib = compound: C=CC(=O)N1CCC[C@@H](n2nc(-c3ccc(Oc4ccccc4)cc3)c3c(N)ncnc32)C1 [ibrutinib]
In short: (§1)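 Following dounce homogenisation of K562 pellets in PBS pH 7.4 with 1 mM MgCl2, crude extract at 1 mg/mL protein was incubated for 30 min with 10 μM compound. Aliquots were then heated for 3 min over 48°C-58°C and pooled, NP-40 was added to 0.5% at 4°C, and soluble protein was recovered as the supernatant at 21,000xg for 90 min. Channel-sum-equalised TMTpro 16plex LC-MS/MS quantified this protein. Each value, from duplicates, is a log-two fold change in thermal stability relative to solvent controls.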

[1] = compound: CC(=O)c1cnc2ccc(-c3cc(Cl)c(O)c(Cl)c3)nc2c1N[C@H]1CC[C@H](CN(C)C)CC1
In short: as §1

ralimetinib = compound: CC(C)(C)Cn1c(N)nc2ccc(-c3[nH]c(C(C)(C)C)nc3-c3ccc(F)cc3)nc21 [ralimetinib]
In short: as §1

[2] = compound: CC(C)(O)CC(=O)NCCn1ccc2ncnc(Nc3ccc(Oc4cccc(C(F)(F)F)c4)c(Cl)c3)c21
In short: as §1

[3] = compound: CC(C)C1=C2N=C(C=C(N2N=C1)NCC3=CC=CC=C3)NCCCCCCN
In short: as §1

[4] = compound: CC1=C(C(CC(=O)N1)C2=CC=C(C=C2)C(F)(F)F)C(=O)NC3=C(C=C4C(=C3)C=NN4)F
In short: as §1

[5] = compound: CC1=C(C2=C(C=C1)C(=O)C3=CC=CC=C3N2CCCN)C
In short: as §1

[6] = compound: CC1=C(C=C(C=C1)NC(=O)C2=CC(=CC=C2)C(C)(C)C#N)NC3=CC4=C(C=C3)N=CN(C4=O)C
In short: as §1

[7] = compound: CC1=C(C=C(C=C1)NC(=O)C2=CC(=CC=C2)N(C)C)NC(=O)C3=CC=C(C=C3)O
In short: as §1

[8] = compound: CC1=CC=C(C=C1)SC2=C3C=C(SC3=CN=C2)C(=O)N
In short: as §1

vemurafenib = compound: CCCS(=O)(=O)Nc1ccc(F)c(C(=O)c2c[nH]c3ncc(-c4ccc(Cl)cc4)cc23)c1F [vemurafenib]
In short: as §1

[9] = compound: CCCS(=O)(=O)Nc1ccc(F)c(C(=O)c2c[nH]c3ncc(Cl)cc23)c1F
In short: as §1

barasertib = compound: CCN(CCCOc1ccc2c(Nc3cc(CC(=O)Nc4cccc(F)c4)[nH]n3)ncnc2c1)CCOP(=O)(O)O [barasertib]
In short: as §1

[10] = compound: CC[C@@H]1C(=O)N(C)c2cnc(Nc3ccc(C(=O)NC4CCN(C)CC4)cc3OC)nc2N1C1CCCC1
In short: as §1

volasertib = compound: CC[C@@H]1C(=O)N(C)c2cnc(Nc3ccc(C(=O)N[C@H]4CC[C@H](N5CCN(CC6CC6)CC5)CC4)cc3OC)nc2N1C(C)C [volasertib]
In short: as §1

[11] = compound: CCn1c(C(=O)N(C2CC2)C2CC2)cc2c3c(ncn3C)c(Nc3cc(C)n(C)n3)nc21
In short: as §1

[12] = compound: CCn1cc(-c2ccnc3[nH]c(-c4cccc(CN(C)C)c4)cc23)c(-c2ccc(NC(=O)N(C)C)cc2)n1
In short: as §1

[13] = compound: CN1CCC(CNc2ccc3ncc(-c4cccc(OC(F)(F)F)c4)n3n2)CC1
In short: as §1

saracatinib = compound: CN1CCN(CCOc2cc(OC3CCOCC3)c3c(Nc4c(Cl)ccc5c4OCO5)ncnc3c2)CC1 [saracatinib]
In short: as §1

sotrastaurin = compound: CN1CCN(c2nc(C3=C(c4c[nH]c5ccccc45)C(=O)NC3=O)c3ccccc3n2)CC1 [sotrastaurin]
In short: as §1

Sequence of UniProt P55265 (P55265 whole entry, looked up): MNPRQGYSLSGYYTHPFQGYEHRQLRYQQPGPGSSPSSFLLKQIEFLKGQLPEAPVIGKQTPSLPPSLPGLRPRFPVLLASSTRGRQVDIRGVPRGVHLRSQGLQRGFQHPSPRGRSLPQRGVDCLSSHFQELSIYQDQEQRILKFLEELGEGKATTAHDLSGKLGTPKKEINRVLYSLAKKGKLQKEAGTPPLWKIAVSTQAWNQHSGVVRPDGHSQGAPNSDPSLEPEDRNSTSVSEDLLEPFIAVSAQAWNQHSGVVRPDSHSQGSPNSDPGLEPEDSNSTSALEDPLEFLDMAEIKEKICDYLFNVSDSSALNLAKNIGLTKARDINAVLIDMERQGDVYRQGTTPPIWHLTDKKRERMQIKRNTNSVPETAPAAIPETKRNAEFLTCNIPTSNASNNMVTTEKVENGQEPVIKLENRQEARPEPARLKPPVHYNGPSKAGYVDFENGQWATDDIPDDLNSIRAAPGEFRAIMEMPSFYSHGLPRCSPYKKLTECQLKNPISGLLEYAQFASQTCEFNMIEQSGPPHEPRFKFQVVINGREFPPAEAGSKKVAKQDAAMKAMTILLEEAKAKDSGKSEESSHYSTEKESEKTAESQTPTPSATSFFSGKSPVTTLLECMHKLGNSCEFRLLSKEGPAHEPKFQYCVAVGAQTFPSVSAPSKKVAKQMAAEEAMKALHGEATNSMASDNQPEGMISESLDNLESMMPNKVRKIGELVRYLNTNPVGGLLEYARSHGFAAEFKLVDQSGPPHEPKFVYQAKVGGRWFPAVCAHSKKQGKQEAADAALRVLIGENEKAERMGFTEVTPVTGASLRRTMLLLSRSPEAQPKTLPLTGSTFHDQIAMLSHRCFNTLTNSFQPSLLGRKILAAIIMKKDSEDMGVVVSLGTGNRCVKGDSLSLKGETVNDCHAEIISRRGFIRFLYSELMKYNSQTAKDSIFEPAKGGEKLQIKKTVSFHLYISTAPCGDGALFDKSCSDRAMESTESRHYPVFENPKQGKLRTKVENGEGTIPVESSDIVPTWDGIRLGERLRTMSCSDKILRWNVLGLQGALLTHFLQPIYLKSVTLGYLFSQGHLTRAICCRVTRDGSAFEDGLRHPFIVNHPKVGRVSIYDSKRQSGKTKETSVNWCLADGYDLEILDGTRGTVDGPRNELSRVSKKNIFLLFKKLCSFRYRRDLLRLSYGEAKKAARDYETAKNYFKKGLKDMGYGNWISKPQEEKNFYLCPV
Sequence of UniProt Q5T5U3 (Q5T5U3 whole entry, looked up): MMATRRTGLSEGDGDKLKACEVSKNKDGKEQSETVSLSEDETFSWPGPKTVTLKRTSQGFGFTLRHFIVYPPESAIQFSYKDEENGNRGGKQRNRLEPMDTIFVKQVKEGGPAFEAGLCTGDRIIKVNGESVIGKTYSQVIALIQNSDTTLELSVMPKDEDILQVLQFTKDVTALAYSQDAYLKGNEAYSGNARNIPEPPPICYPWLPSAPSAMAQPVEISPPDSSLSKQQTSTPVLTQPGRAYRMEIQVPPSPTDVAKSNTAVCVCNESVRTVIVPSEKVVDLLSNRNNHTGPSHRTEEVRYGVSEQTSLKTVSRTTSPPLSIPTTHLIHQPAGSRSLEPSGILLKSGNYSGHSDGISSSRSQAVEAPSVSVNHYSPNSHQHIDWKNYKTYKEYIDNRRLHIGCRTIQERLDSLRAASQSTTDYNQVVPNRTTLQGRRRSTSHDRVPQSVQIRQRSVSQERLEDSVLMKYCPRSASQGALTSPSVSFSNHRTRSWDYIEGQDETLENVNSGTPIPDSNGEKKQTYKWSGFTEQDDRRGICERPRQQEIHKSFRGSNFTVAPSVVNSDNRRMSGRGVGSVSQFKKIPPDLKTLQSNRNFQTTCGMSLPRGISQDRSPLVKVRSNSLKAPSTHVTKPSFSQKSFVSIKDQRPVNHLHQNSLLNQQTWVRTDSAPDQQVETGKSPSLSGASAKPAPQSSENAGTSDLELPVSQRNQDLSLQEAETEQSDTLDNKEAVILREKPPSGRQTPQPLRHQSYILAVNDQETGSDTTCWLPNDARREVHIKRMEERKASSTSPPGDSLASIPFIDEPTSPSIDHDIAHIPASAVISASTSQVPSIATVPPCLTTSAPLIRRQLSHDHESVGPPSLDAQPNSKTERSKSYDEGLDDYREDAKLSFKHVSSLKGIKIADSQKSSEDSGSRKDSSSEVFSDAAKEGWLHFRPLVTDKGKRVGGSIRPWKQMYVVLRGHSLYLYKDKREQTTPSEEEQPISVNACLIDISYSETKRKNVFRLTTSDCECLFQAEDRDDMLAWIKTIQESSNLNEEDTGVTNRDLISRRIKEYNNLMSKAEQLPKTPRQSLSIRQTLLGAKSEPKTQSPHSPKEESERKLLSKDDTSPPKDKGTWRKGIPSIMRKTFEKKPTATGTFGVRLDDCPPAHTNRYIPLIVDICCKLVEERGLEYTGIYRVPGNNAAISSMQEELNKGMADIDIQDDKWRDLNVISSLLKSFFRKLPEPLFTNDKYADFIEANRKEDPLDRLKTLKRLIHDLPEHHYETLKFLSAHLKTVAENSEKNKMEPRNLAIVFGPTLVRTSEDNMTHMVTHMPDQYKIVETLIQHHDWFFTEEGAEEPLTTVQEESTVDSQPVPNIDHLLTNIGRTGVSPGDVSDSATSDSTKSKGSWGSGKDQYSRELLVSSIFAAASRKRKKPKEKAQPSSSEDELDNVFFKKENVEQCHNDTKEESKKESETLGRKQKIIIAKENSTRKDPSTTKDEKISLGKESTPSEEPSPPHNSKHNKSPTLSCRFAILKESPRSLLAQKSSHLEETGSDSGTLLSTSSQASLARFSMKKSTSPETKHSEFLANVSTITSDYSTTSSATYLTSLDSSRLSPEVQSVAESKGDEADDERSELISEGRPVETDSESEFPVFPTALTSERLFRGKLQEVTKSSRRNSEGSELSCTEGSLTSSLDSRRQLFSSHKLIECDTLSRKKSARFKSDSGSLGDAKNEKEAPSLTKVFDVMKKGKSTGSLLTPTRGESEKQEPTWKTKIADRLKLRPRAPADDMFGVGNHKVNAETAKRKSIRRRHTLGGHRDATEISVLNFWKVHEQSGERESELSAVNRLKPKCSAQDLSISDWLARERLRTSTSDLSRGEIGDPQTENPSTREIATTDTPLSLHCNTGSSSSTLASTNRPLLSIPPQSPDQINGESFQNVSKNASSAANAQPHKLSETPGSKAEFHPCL
Sequence of UniProt Q96BM9 (Q96BM9 whole entry, looked up): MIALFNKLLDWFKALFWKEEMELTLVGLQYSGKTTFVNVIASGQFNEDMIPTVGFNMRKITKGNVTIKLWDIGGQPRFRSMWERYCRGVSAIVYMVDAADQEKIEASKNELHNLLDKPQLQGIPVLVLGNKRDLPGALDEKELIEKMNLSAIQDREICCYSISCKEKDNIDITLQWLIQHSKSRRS
Sequence of UniProt P27695 (P27695 whole entry, looked up): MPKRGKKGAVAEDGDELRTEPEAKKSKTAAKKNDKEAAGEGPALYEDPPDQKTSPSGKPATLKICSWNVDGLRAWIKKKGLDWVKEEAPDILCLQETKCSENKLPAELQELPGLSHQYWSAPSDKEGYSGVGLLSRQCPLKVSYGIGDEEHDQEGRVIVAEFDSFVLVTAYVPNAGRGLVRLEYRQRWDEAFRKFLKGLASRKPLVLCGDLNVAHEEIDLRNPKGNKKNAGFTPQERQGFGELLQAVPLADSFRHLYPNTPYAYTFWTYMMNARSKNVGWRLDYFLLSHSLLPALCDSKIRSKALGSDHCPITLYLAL
Sequence of UniProt Q9BTT0 (Q9BTT0 whole entry, looked up): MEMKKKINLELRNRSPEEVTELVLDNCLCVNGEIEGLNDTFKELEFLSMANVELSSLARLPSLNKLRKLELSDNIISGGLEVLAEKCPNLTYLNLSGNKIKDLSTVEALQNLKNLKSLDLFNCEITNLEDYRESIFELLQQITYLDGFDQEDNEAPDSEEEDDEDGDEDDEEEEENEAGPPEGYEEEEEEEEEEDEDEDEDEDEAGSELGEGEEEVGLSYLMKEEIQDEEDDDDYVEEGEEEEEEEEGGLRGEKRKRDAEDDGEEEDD
Sequence of UniProt P07311 (P07311 whole entry, looked up): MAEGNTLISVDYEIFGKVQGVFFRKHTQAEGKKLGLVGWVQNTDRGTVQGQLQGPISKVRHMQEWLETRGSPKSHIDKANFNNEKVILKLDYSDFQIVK
Sequence of UniProt P54886 (P54886 whole entry, looked up): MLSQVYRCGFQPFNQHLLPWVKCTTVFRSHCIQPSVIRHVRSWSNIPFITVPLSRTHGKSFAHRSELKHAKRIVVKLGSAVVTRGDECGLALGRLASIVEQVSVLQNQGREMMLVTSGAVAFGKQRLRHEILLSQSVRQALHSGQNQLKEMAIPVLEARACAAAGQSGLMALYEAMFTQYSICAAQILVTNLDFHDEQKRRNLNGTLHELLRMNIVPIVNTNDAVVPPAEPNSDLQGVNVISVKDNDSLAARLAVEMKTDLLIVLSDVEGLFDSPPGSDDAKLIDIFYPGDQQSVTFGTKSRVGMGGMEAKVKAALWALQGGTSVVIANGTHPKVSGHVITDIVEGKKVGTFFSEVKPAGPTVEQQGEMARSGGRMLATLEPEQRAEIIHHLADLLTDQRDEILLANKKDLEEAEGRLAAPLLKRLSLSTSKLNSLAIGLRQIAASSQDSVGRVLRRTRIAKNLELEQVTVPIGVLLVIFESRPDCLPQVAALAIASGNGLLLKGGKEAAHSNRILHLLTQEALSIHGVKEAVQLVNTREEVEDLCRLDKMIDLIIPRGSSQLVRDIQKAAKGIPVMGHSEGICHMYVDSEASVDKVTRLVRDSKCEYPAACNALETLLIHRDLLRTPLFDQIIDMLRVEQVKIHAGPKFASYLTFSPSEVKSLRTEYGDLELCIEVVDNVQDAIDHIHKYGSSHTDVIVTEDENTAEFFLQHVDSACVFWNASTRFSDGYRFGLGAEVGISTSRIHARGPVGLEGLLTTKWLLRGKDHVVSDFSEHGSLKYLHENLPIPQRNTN

Row | Target | log2 fold change (ibrutinib) | log2 fold change [1] | log2 fold change (ralimetinib) | log2 fold change [2] | log2 fold change [3] | log2 fold change [4] | log2 fold change [5] | log2 fold change [6] | log2 fold change [7] | log2 fold change [8] | log2 fold change (vemurafenib) | log2 fold change [9] | log2 fold change (barasertib) | log2 fold change [10] | log2 fold change (volasertib) | log2 fold change [11] | log2 fold change [12] | log2 fold change [13] | log2 fold change (saracatinib) | log2 fold change (sotrastaurin)
1 | APEX1 (UniProt P27695) | 0.048 | -0.001 | -0.014 | 0.026 | 0.006 | 0.001 | -0.02 | -0.011 | 0.01 | 0.019 | 0.019 | 0.017 | -0.027 | -0.03 | -0.004 | 0.043 | 0.37 (active) | -0.07 | -0.001 | 0.009
2 | AMDHD2 isoform 3 (UniProt Q9Y303) | 0.032 | 0.006 | -0.059 | -0.025 | -0.011 | 0.009 | 0.013 | -0.015 | -0.017 | -0.017 | 0.009 | 0.019 | -0.021 | 0.003 | 0.015 | -0.024 | -0.031 | 0.005 | -0.007 | 0.019
3 | AFF4 (UniProt Q9UHB7) | 0.172 | -0.009 | -0.049 | 0.033 | -0.008 | -0.028 | -0.047 | 0.009 | 0.002 | 0.024 | 0.157 | -0.012 | -0.072 | 0.001 | -0.019 | 0.023 | -0.133 | -0.04 | -0.009 | 0.002
4 | ARL8A (UniProt Q96BM9) | -0.141 | 0.119 | -0.101 | -0.102 | 0.11 | 0.135 | -0.049 | -0.143 | -0.022 | 0 | -0.029 | -0.26 | -0.026 | -0.001 | -0.037 | -0.03 | 0.558 (active) | -0.199 | 0.03 | 0.022
5 | AGPAT1 (UniProt Q99943) | -0.121 | -0.05 | 0.027 | -0.051 | -0.026 | 0.06 | 0.012 | 0.02 | 0.043 | 0.042 | 0.008 | 0.016 | 0.038 | -0.013 | 0.006 | -0.004 | 0.068 | -0.049 | 0.038 | -0.009
6 | ANP32E (UniProt Q9BTT0) | 0.03 | -0.009 | -0.015 | 0.001 | 0.022 | -0.051 | -0.072 | 0.011 | -0.065 | 0.063 | -0.012 | 0.004 | -0.064 | 0.059 | -0.001 | -0.011 | -0.058 | 0.024 | 0.028 | -0.023
7 | ARHGAP21 (UniProt Q5T5U3) | 0.016 | 0.047 | 0.017 | -0.047 | 0.022 | 0.077 | -0.053 | 0.062 | 0.052 | -0.015 | 0.107 | 0.073 | 0.061 | -0.01 | -0.027 | 0.037 | 0.043 | -0.202 | 0.034 | 0.023
8 | ADAR isoform 4 (UniProt P55265) | 0.152 | -0.025 | 0.029 | -0.019 | -0.03 | 0.018 | 0.016 | -0.002 | 0.015 | -0.021 | 0.077 | 0.051 | 0.061 | 0.011 | 0.003 | 0.025 | -0.001 | -0.049 | 0.04 | 0.032
9 | ACACB (UniProt O00763) | 0.051 | 0.018 | 0.069 | 0.032 | 0.014 | -0.036 | 0.015 | 0.021 | 0.052 | 0.022 | 0.012 | 0.028 | 0.024 | -0.113 | -0.11 | 0.038 | -0.14 | 0.027 | 0.018 | 0.037
10 | ALDH18A1 (UniProt P54886) | 0.006 | 0.007 | 0.021 | -0.015 | -0.001 | -0.02 | 0.001 | 0.022 | 0.016 | -0.018 | 0.052 | -0.006 | 0.033 | -0.054 | -0.033 | 0.036 | 0.009 | -0.005 | 0.003 | 0.014
11 | ARHGEF2 (UniProt Q92974) | 0.028 | -0.003 | 0.043 | 0.005 | 0.014 | 0.008 | -0.034 | 0.047 | 0.018 | 0.01 | -0.006 | 0.013 | -0.002 | 0 | -0.026 | -0.021 | -0.02 | -0.003 | 0.009 | 0.027
12 | ACADM isoform 2 (UniProt P11310) | 0.151 | 0.026 | -0.015 | -0.047 | 0.396 (active) | -0.041 | -0.004 | -0.055 | -0.019 | 0.046 | 0.02 | -0.011 | 0.069 | 0.001 | -0.062 | -0.051 | -0.031 | -0.046 | -0.023 | 0.67 (active)
13 | ACYP1 (UniProt P07311) | 0.056 | 0.027 | 0 | -0.024 | -0.011 | -0.021 | 0.015 | -0.013 | -0.024 | 0.021 | -0.038 | -0.024 | 0.024 | -0.005 | 0.032 | 0.006 | 0.284 (active) | -0.082 | 0.003 | -0.032
14 | ANKRD52 (UniProt Q8NB46) | 0.01 | -0.089 | -0.002 | -0.025 | 0.022 | 0.007 | -0.058 | 0.011 | 0.047 | -0.363 (active) | -0.052 | 0.032 | 0.029 | -0.019 | 0.097 | 0.063 | 0.061 | -0.015 | -0.022 | -0.008
15 | ALG8 (UniProt Q9BVK2) | 0.017 | -0.013 | 0.013 | 0.036 | -0.028 | -0.005 | 0.054 | 0.027 | -0.011 | -0.003 | -0.038 | -0.013 | 0 | -0.084 | 0.034 | 0.045 | -0.316 (active) | 0.001 | 0.005 | 0.038
16 | ALDH5A1 isoform 2 (UniProt P51649) | 0.041 | 0.018 | -0.015 | 0.001 | -0.019 | -0.01 | 0.001 | 0.021 | -0.022 | 0.011 | -0.016 | 0.011 | -0.009 | -0.024 | -0.001 | 0.031 | 0.004 | 0.008 | 0 | -0.023
